Experimental data: PubChem BioAssay (NCATS)
Where “and” joins values, the source holds several entries; their conditions need not be identical. Equal entries are not always repeated. Inconclusive results are not listed. Entries that show only a call come without a potency. Unmarked numbers belong to inactive results. Calls of active or inactive are those of the source. The call rests on the fitted dose curve; in most records, active means well fitted inhibition curve with a large enough effect; inconclusive means small, poorly fitted or top-dose-only effect; inactive means no such curve, though single readings can be large or run the other way.

Experiment: Primary qHTS for inhibitors of nuclear receptor binding SET domain protein 2 (NSD2) in an RCH-ACV wild type WT cells (2C) (AID 1645877); further: nearly all actives have a fitted effect of over 70% in size
Potency means the concentration at half of the fitted maximal effect.

SMILES | Potency | activity change, negative = cell killing
CC(=O)c1ccc(O[C@@H]2O[C@H](CO)[C@@H](O)[C@H](O)[C@H]2O)cc1 | inactive | –
COC(=O)c1c(C)cc(OC(=O)c2c(C)cc(OC)cc2OC)cc1O[C@@H]1O[C@H](CO)[C@@H](O)[C@H](O)[C@H]1O | inactive | –
Nc1ncnc2c1nc(N)n2[C@@H]1O[C@H](CO)[C@@H](O)[C@H]1O | 649 nM (active) | –
CC1COC(Nc2ccc3ncnc(Nc4ccc(OCc5nccs5)c(Cl)c4)c3c2)=N1 (stereo not given) | 12900 nM (active) | –
COc1ccc(C2(O)c3ccccc3NC(=O)C2O)cc1 (stereo not given) | inactive | –
CC1(C)CC[C@]2(CO[C@@H]3O[C@H](CO)[C@@H](O)[C@H](O)[C@H]3O)[C@@H](O)C[C@]3(C)C(=CCC4[C@@]5(C)CC[C@H](O[C@@H]6O[C@H](CO[C@@H]7O[C@H](CO[C@@H]8OC[C@@H](O)[C@H](O)[C@H]8O)[C@@H](O)[C@H](O)[C@H]7O)[C@@H](O)[C@H](O)[C@H]6O)C(C)(C)C5CC[C@]43C)[C@@H]2C1 (stereo not given in full) | – | -16% [at 9.23 µM]
C[C@H](CCC(=O)O)[C@H]1CC[C@H]2[C@@H]3C[C@H](O)[C@@H]4C[C@H](O)CC[C@]4(C)[C@H]3CC[C@]12C | inactive | –
CC1OC(OC2C(O)C(OC3CCC4(C)C(CCC5(C)C4CC=C4C6CC(C)(COC7OC(CO)C(O)C(O)C7O)CC(O)C6(C)CCC45C)C3(C)C)OC(C(=O)O)C2O)C(O)C(O)C1OC1OCC(O)C(O)C1O (stereo not given) | – | -2.6% [at 9.23 µM]
CCOc1ccc(NC(=S)N2CCC(C(O)(c3ccccc3)c3ccccc3)CC2)cc1 | inactive | –
COc1ccccc1NC(=O)OCC1CCN(C(=O)OC(C)(C)C)CC1 | inactive | –
CCC1C(=O)N(C)c2cnc(Nc3ccc(C(=O)NC4CCC(N5CCN(CC6CC6)CC5)CC4)cc3OC)nc2N1C(C)C (stereo not given) | 25.8 nM (active) | –
C/C=C(\C)C(=O)O[C@H]1[C@@H](O[C@]2(COC(=O)CC(C)C)O[C@H](COC(=O)C(C)CC)[C@@H](OC(C)=O)[C@@H]2O)O[C@H](COC(C)=O)[C@@H](O)[C@@H]1O (stereo not given in full) | inactive | –
CC12CCC(OC3OC(CO)C(O)C(OC4OC(CO)C(O)C(O)C4O)C3O)CC1CCC1C2CCC2(C)/C(=C3/COC(=O)C3)CCC12O (stereo not given) | inactive | –
CC1(C)CCC2(C(=O)OC3OCC(O)C(O)C3O)CCC3(C)C(=CCC4C5(C)CC(O)C(OC6OC(COC7OCC(O)C(O)C7O)C(O)C(O)C6O)C(C)(C)C5CCC43C)C2C1 (stereo not given) | – | -0.57% [at 9.23 µM]
N#C[C@@H]1C[C@H](F)CN1C(=O)CNC1[C@H]2CN(C(=O)c3ccc(F)cc3)C[C@@H]12 (stereo not given in full) | inactive | –
C/C=C/C=C/[C@@H]1O[C@](O)([C@H](CC)C(=O)NC/C=C/C=C(\C)[C@@H](OC)[C@@H](C)C2OC(/C=C/C=C/C=C(\C)C(=O)c3c(O)cc[nH]c3=O)[C@H](O)[C@@H]2O)[C@H](O)[C@H](O)C1(C)C (stereo not given in full) | inactive | –
NCc1ccc(Nc2ncc(F)c(Nc3ccccc3)n2)cc1 | 4090 nM (active) | –
CCn1cc(NC(=S)Nc2cc(Cl)ccc2OC)c(C(N)=O)n1 | inactive | –

SMILES | Potency | activity change, negative = cell killing
C=C[C@H]1C(O[C@@H]2O[C@H](CO)[C@@H](O)[C@H](O)[C@H]2O)OC=C2C(=O)N3CCc4c([nH]c5ccccc45)C3CC21 (stereo not given in full) | inactive | –
C=C1C[C@@]23CCC4[C@@](C)(CCC[C@@]4(C)C(=O)OC)C2CC[C@@H]1C3 (stereo not given in full) | inactive | –
COc1cc(O)cc(C)c1C(=O)OC1C(CO)OC(OC2C(O)C(O)C(O)C(O)C2O)C(O)C1O (stereo not given) | inactive | –
COC(=O)CC(C)(O)CC(=O)OCc1ccc(O[C@@H]2O[C@H](CO)[C@@H](O)[C@H](O)[C@H]2O)cc1 (stereo not given in full) | inactive | –
O=C(O)c1cc2cccc([N+](=O)[O-])c2[nH]1 | inactive | –
CCOCCn1nc(CC)c2nc(N3CCC(C(=O)O)CC3)nc(Nc3cc(C)ccn3)c21 | inactive | –
N#Cc1cc(F)cc(-c2nc(-c3ccccn3)no2)c1 | inactive | –
Cc1oc2ccccc2c1CNC(=O)NCc1cccs1 | inactive | –
CC(C)C(CO)Nc1nc(Nc2cc(N)cc(Cl)c2)c2ncn(C(C)C)c2n1 (stereo not given) | 6490 nM (active) | –
C[C@@H]1O[C@@H](OC[C@H]2O[C@@H](Oc3cc(O)cc4c3C(=O)C(O)(Cc3ccc(O)cc3)O4)[C@H](O)[C@@H](O)[C@@H]2O)[C@H](O)[C@H](O)[C@H]1O (stereo not given in full) | inactive | –
COc1ccc(-c2cnc(-c3cccc4c3-c3ccccc3C4=O)o2)cc1 | 89.3 nM (active) | –
CC12CCC(=O)C=C1C(O)CC1C2C(O)CC2(C)C1CC[C@]2(O)C(=O)CO (stereo not given in full) | – | -15% [at 9.23 µM]
CC(=O)CCC1=C(C)C(O[C@@H]2O[C@H](CO)[C@@H](O)[C@H](O)[C@H]2O)C(O)CC1(C)C (stereo not given in full) | inactive | –
C=C(C(=O)OC)C1C(O)CC2(C)C(=O)CCC(O)(CO)C2C1O (stereo not given) | inactive | –
CC(C)(O)CC(CO)NC(=O)CC(O)CC(=O)Cc1ccccc1 (stereo not given) | inactive | –
CC(C)[C@H]1CC[C@@]2(O)COC(=O)[C@H]2[C@@H]1/C=C(\CO)C(=O)O | inactive | –
CC[C@]1(O)CC2CN(CCc3c([nH]c4ccccc34)[C@@](C(=O)OC)(c3cc4c(cc3OC)N(C)[C@H]3[C@@](O)(C(=O)OC)[C@H](OC(C)=O)[C@]5(CC)C=CCN6CC[C@]43[C@@H]65)C2)C1 (stereo not given in full) | 45.9 nM (active) and 372 nM (active) | –
